Records with an inconclusive call do not appear. Active and inactive are the calls of the source. The call rests on the fitted dose curve; in most records, active means well fitted curve in the direction sought with a large enough effect; inconclusive means small, poorly fitted or top-dose-only effect, or another doubt; inactive means no such curve, though single readings can be large; an effect the other way counts as inactive or inconclusive.
Assays:
[1] = Panc-1005 Cancer Cell Toxicity qHTS against the NCATS CANVASS Library (AID 1347349); further: nearly all actives have a fitted effect of over 60% in size; further: potency means the concentration at half of the fitted maximal effect
Method in brief: (§1)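 Cells were seeded at 1000 per well, allowed 4 h at 37 degrees C/5% CO2, then pin-treated with an 11-point compound series. After 72 h, viability was read as CellTiter-Glo luminescence following 15min at room temperature.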

[2] = SW1088 Cancer Cell Toxicity qHTS against the NCATS CANVASS Library (AID 1347350); details: SW1088 viability, CellTiter-Glo luminescence, 72 h; further: potency means the concentration at half of the fitted maximal effect; nearly all actives have a fitted effect of over 75% in size
Method in brief: as §1

[3] = U-118MG Cancer Cell Toxicity qHTS against the NCATS CANVASS Library (AID 1347351)
Method in brief: as §1

[4] = HPAF-II 24hr Apoptosis Induction qHTS against the NCATS CANVASS Library (AID 1347356)
Method in brief: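 Caspase-Glo 3/7 luminescence, read after 15 min room-temperature development, measures apoptosis in HPAF-II cells treated 24 h at 37 degrees C with an 11-point concentration series; 500 cells/well; doxorubicin control.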

[5] = HEK293 18hr Apoptosis Induction qHTS against the NCATS CANVASS Library (AID 1347357)
Method in brief: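 Cells seeded at 500/well in DMEM + 10% FBS. Compounds pinned, 11 concentrations. 18 h, 37 degrees C/5% CO2. Caspase-Glo 3/7 added, 15 min RT dark, luminescence read.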

[6] = HPAF-II 12hr Apoptosis Induction qHTS against the NCATS CANVASS Library (AID 1347358)
Method in brief: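 Caspase-3/7 activation by DEVD-substrate luminescence (Caspase-Glo 3/7, 15 min, room temperature) after a 12-hour compound exposure in 11 concentrations, of HPAF-II pancreatic cells seeded at 500/well in DMEM with 10% FBS.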

[7] = HEK293 24hr Apoptosis Induction qHTS against the NCATS CANVASS Library (AID 1347359)
Method in brief: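 HEK293 cells (500/well, DMEM + 10% FBS) were exposed to compounds in an 11-point series for 24 hours at 37 degrees C, then caspase-3/7 activity was read by Caspase-Glo DEVD luciferase luminescence after 15 min.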

[8] = HPAF-II 18hr Apoptosis Induction qHTS against the NCATS CANVASS Library (AID 1347360)
Method in brief: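 Seed HPAF-II cells at 500/well in DMEM + 10% FBS, pin-transfer compounds, incubate 18 hours at 37 degrees C/5% CO2, add Caspase-Glo 3/7 reagent, wait 15 min, read luminescence.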

[9] = HEK293 12hr Apoptosis Induction qHTS against the NCATS CANVASS Library (AID 1347361)
Method in brief: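 Cells are seeded, dosed with an 11-point compound series and incubated 12 hours. Caspase-3/7 activity is detected by luminescent DEVD-substrate reagent after 15 minutes at room temperature.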

[10] = test system: NAD(P)H diaphorase (Clostridium kluyveri); experiment: Diaphorse counterscreen qHTS: Assay Interference Panel against the NCATS CANVASS Library (AID 1347362)
Method in brief: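 Clostridium kluyveri diaphorase in PBS with 0.01% Tween-20 was preincubated 15 min at room temperature in the dark with compounds (11-point series). Resorufin fluorescence (ex 525/20, em 598/25) was read 5 min after adding resazurin/NADH.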

[11] = biological target: Luciferin 4-monooxygenase (Photinus pyralis) (UniProt P08659); experiment: Firefly luciferase counterscreen qHTS: Assay Interference Panel against the NCATS CANVASS Library (AID 1347363)
Luciferin 4-monooxygenase (Photinus pyralis), sequence (P08659 whole entry, looked up): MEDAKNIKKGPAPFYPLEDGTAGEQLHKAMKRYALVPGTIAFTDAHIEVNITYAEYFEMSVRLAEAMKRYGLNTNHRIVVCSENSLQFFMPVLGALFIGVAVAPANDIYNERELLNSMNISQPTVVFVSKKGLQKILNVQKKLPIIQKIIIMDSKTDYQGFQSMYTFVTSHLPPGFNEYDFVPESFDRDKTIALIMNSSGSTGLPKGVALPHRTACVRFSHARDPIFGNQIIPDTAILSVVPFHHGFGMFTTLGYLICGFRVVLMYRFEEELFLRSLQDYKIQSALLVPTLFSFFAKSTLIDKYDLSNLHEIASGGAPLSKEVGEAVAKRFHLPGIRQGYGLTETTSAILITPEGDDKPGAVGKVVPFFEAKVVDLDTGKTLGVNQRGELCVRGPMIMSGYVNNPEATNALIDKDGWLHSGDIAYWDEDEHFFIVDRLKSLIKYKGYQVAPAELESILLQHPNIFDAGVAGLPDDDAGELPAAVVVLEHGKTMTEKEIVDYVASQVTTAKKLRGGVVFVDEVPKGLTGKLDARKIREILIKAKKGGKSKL
Method in brief: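 Purified P. pyralis luciferase was added to compounds (11-point series) preincubated 15 min at room temperature with substrate containing 0.013 mM D-luciferin and 0.013 mM ATP; luminescence was read after 5 min.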

[12] = SDT Cancer Cell Toxicity qHTS against the NCATS CANVASS Library (AID 1347365);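 further: SDT canine glioma cells 500 per well in 1536 well plates; nearly all actives have a fitted effect of over 60% in size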
Method in brief: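 Cytotoxicity taken from CellTiterGlo ATP luminescence after 72 hr at 37C, 5% CO2. Canine glioma line SDT, 500 cells/well, treated at 11 concentrations; bortezomib dose series as control.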

[13] = HPAF-II Cancer Cell Toxicity qHTS against the NCATS CANVASS Library (AID 1347346); further: nearly all actives have a fitted effect of over 55% in size
Method in brief: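 Cytotoxicity read-out was CellTiter-Glo luminescence after 72 h at 37 degrees C exposure of HPAF-II cells (1000/well) to compounds in an 11-point titration.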

[14] = UWB1.289 Cancer Cell Toxicity qHTS against the NCATS CANVASS Library (AID 1347347); details: UWB1.289 viability, CellTiter-Glo luminescence, 72 h; further: potency means the concentration at half of the fitted maximal effect; nearly all actives have a fitted effect of over 60% in size
Method in brief: as §1

[15] = OV-SAHO Cancer Cell Toxicity qHTS against the NCATS CANVASS Library (AID 1347348); further: nearly all actives have a fitted effect of over 55% in size
Method in brief: as §1

[16] = COV-362 Cancer Cell Toxicity qHTS against the NCATS CANVASS Library (AID 1347352)
Method in brief: (§2)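 Toxicity was measured as CellTiter-Glo luminescence after 72 h exposure to an 11-point compound series. Compound was added to 1000 cells/well 4 h after seeding.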

[17] = A2780 Cisplatin Sensitive Ovarian Cancer Cell Toxicity qHTS against the NCATS CANVASS Library (AID 1347353); details: A2780 ovarian cancer viability, ATPLite luminescence, 72 h; at 46.1 µM (top of the series); further: nearly all actives have a fitted effect of over 60% in size
Method in brief: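 Cisplatin-sensitive A2780 ovarian cells (750/well) received compound in 11 concentrations, and were incubated 72 h at 37 °C. ATP content was measured by ATPLite luminescence; bortezomib served as control.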

[18] = UWB1.289-WTBRCA1 Cancer Cell Toxicity qHTS against the NCATS CANVASS Library (AID 1347354)
Method in brief: as §2

[19] = HEK-293 Cancer Cell Toxicity qHTS against the NCATS CANVASS Library (AID 1347355); details: HEK-293 viability, CellTiter-Glo luminescence, 72 h; at 46.1 µM (top of the series); further: nearly all actives have a fitted effect of over 65% in size
Method in brief: as §2

[20] = KB-3-1 Cancer Cell Toxicity qHTS against the NCATS CANVASS Library (AID 1347366); details: KB-3-1 viability, CellTiter-Glo luminescence, 72 h; at 46.1 µM (top of the series); further: nearly all actives have a fitted effect of over 75% in size
Method in brief: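 Luminescence from CellTiter-Glo (10 min, room temperature) measured KB-3-1 viability after 72 hr compound exposure at 37C. Cells were seeded at 500/well and tested in an 11-point series.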

Measured: Potency

C=C(C)[C@@H]1CC[C@]2(C(=O)O)CC[C@]3(C)[C@H](CC[C@@H]4[C@@]5(C)CC[C@H](O)C(C)(C)[C@@H]5CC[C@]43C)[C@@H]12
active: [1] 18.8 µM | [2] 4.73 µM
inactive: [3] | [4] | [5] | [6] | [7] | [8] | [9] | [10] | [11] | [12]

O=c1c(O)c(-c2ccc(O)c(O)c2)oc2cc(O)ccc12
inactive: [13] | [15] | [1] | [3] | [16] | [17] | [18] | [19] | [4] | [5] | [6] | [7] | [8] | [9] | [11] | [20]
active: [14] 7.47 µM

Source: PubChem BioAssay (NCATS)
